# Data: PubChem BioAssay (NCI)
# The panel holds about 83,000 compounds, 20% with a hit somewhere; the sample as a whole holds those more often.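 Step 1: grow cells in 96-well plates. Step 2: add test compound at a single concentration. Step 3: incubate 48 h. Step 4: record percent growth.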 Values without a mark were called inactive. The source made the active and inactive calls. The calls were made as follows: active = growth percent below 10; inactive = the rest.
# Tested on: HL-60(TB) leukemia
# Assay: NCI-60 one-dose screen, 48 h (100 = growth as untreated, 0 = no growth, -100 = all killed)
# Details: 10 µM unless noted
row,SMILES,growth
1,N=c1ccccn1CCO,120%
2,COc1ncc(-c2ccc3nc(N)n(-c4ccccc4C(F)(F)F)c(=O)c3c2)cc1S(=O)(=O)Nc1ccc(F)cc1F,19.9%
3,COc1cc2c(cc1OCCCCN1CCN(CC(=O)Nc3ccc(Cl)cc3C(=O)c3ccccc3Cl)CC1)N=CC1CCCN1C2=O (stereo not given),-72.1% (active)
4,CCOc1ccc(-n2nc(C(=O)Nc3ccccc3)nc2-c2cc(OC)c(OC)c(OC)c2)cc1,32.9%
5,COc1ccc(-c2nc(-c3ccccc3)c(-c3ccccc3)n2C2CC2)cc1OC1CCCCC1,30%
6,Nc1ccc(S(=O)(=O)c2ccc(NO)cc2)cc1,107%
7,COc1cc2c(cc1O)[C@@]1(C)[C@H](c3ccccc3Br)OC(=O)N1CC2,73.3%
8,O=C1C(Cl)=C(Nc2ccccc2)C(=O)C(Cl)=C1Nc1ccccc1,122%
9,CC1=NN(c2cccc(S(N)(=O)=O)c2)C(=O)C1,124%
10,Cc1ccc(-c2nc3c(c(-c4ccccc4)nn3-c3ccccc3)c(-c3ccc(O)cc3)c2C#N)cc1,33%
11,CCN(CC)S(=O)(=O)c1cccc([N+](=O)[O-])c1,95.5%
12,O=C(Nc1cccc(Cl)c1)c1ccc(Cl)cc1Cl,92%
13,C=CC(=O)N1CC2(CC(n3nc(-c4ccc(Oc5ccccc5)cc4)c4c(N)ncnc43)C2)C1,62.3%
14,CCCCCCN1CCN(Cc2ccc(N(CC)CC)cc2)C(=O)C1=O,-19.1% (active)
15,COc1ccc(C2CC(c3cc(OC)c(OC)c(OC)c3)=NO2)cc1OCCCCOc1cc2c(cc1OC)C(=O)N1CCC[C@H]1C=N2 (stereo not given in full),34%
